Reference: PubChem BioAssay AID2417 (National Center for Advancing Translational Sciences (NCATS), 2010)
Among all 140,000 compounds or so, about 4,300 (3.1%) were called active. Roughly 21% stayed inconclusive and do not appear here.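 The calls were made as follows: active = readout at or below -70, meaning at least 70% loss of cells showing the perinucleolar compartment, a nuclear body marking cancer cells; inconclusive = readout between -30 and a set limit; inactive = the rest.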 What follows is part of a selection rich in actives, with near analogues and random picks from the rest.

Assay: High Content Assay for Compounds that inhibit the Assembly of the Perinucleolar Compartment;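 also: plate controls were DMSO wells for no effect and camptothecin positive control wells for full effect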
Settings: PC3M PTB-GFP, PNC prevalence imaging, 16 h; at 10 µM; hits give low values
Method in brief: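 Compounds are pinned in duplicate onto adhered PC3M cells stably expressing GFP-tagged PTB and incubated 16 h at 37 C. Cells are then fixed, nuclei stained with Hoechst, and PNC-positive cells counted.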

Activity change (PNC), negative = inhibition, inactive:
COc1ccc(NC(=S)NC2CCS(=O)(=O)C2)cc1 (stereo not drawn) 36.6%
COc1cccc(-n2c(SCC(=O)c3c[nH]c4ccccc34)nc3ccccc3c2=O)c1 -15.1%
COc1cccc(/C=N/NC(=O)CNC(=O)c2ccc(S(=O)(=O)N3CCOCC3)cc2)c1OC 69.9%
COc1ccccc1NC(=O)c1ccc2nc(N3C(=O)CCC3=O)sc2c1 133%
S=C(NCCc1ccccc1)NCc1ccccc1Cl 29.5%
CCS(=O)(=O)N1Cc2ccccc2CC1C(=O)Nc1nc2ccc(F)cc2s1 (stereo not drawn) 48.1%
CCCOC(=O)c1[nH]c2c(c1C)C(=O)CC(c1cc(OC)c(OC)c(OC)c1)C2 (stereo not drawn) 10.3%
CCn1c(/C=N/NC(=O)c2ccc(OC)cc2)nc2ccccc21 27.2%
CCOC(=O)CSC1=C(C#N)C(c2ccco2)C(C(=O)OCc2ccccc2)=C(C)N1 (stereo not drawn) -21.7%
CCOc1ccc2nc(C(=O)N3CCCC(C)C3)sc2c1 (stereo not drawn) 6.06%
Cn1cc(C(=O)NCc2ccccc2F)cn1 -25.6%
Cc1ccc(-c2csc(NNC(=O)c3ccccc3)n2)cc1 -13.8%
CCCn1nc(NS(=O)(=O)c2ccccc2)c2cc3cc(C)ccc3nc21 9.97%
COc1ccccc1N1N=C(c2cccs2)CC1c1ccccc1 (stereo not drawn) -19.6%
CCOc1ccc(NC(=O)c2ccc(CSc3nnnn3C)cc2)cc1 -8.75%
O=C(/C=C/c1c(Cl)cccc1Cl)NCc1ccccc1 -1.54%
O=C(CN1CCN(c2ccc(F)cc2)CC1)Nc1cccc(C(F)(F)F)c1 -19.9%
O=C(Nc1cn(-c2ccccc2)nc1-c1ccccc1)c1ccccc1 22.3%
O=C(Cn1cc(C(F)(F)F)ccc1=O)N/N=C/c1ccc(Cl)cc1Cl 32%
O=C(Cc1cccs1)Nc1cccc(-c2nc3ccccc3[nH]2)c1 3.35%
CCOc1cc(/C=N/NC(=O)OC)ccc1OCCSc1ccc(Cl)cc1 45.6%
Cc1ccccc1N1CCN(CCCOc2ccc3c(C)cc(=O)oc3c2)CC1 -23.3%
O=C(/C=C/c1ccc([N+](=O)[O-])cc1)NCCSCc1ccco1 85.9%
Cc1ccc(OCC(=O)N/N=C\c2ccco2)c(C)c1 54.4%
O=C(CC1NCCNC1=O)Nc1cc(Cl)cc(Cl)c1 (stereo not drawn) 29.9%
CCOC(=O)c1ccc(N/C(=N/S(=O)(=O)c2ccccc2)c2ccccc2)cc1 3.77%
O=C(/C=C/c1cnc2ccccc2n1)NC1CCCCCC1 -24.3%
O=C(CSc1nnc(SCc2ccc(Cl)cc2)s1)N/N=C/c1ccccc1Cl -24.9%
Cc1ccccc1NC(=S)N(CCCN1CCOCC1)Cc1cccs1 27.2%
CCC1CCCCN1C(=S)Nc1ccc(C(C)=O)cc1 (stereo not drawn) 83.7%
CC(C)C(=O)NC(=S)Nc1ccccc1F 28.8%
C/C(=N\NC(=O)c1ccc(NS(=O)(=O)c2cccs2)cc1)c1ccc2ccccc2c1 3.73%
Cc1cc(Oc2ccc(Cl)cc2)nc(SCC(=O)c2ccccc2)n1 16.7%
C[C@@H](O)c1nc2ccccc2n1N -14.7%
Cc1ccc2[nH]c(C(=O)O)c(NC(=O)c3ccccc3[N+](=O)[O-])c2c1 17.5%
COC(=O)c1ccccc1NC(=O)CSc1ccccn1 6.08%
Cc1nc(CNS(=O)(=O)c2cccnc2)cs1 14.3%
CC(C)(C)C1CCC(=NNC(=O)c2ccc(Br)o2)CC1 (stereo not drawn) 30.8%
O=C(Cn1c(-c2ccccn2)nc2ccccc21)NCCN1CCOCC1 42.9%
CN1CCN(C(=O)/C(=C\c2cccs2)NC(=O)c2cccs2)CC1 0.966%
O=C(Cc1ccccc1)NC(=S)Nc1ccc(N2CCCCC2)cc1 -26.1%
Cc1cccc(N2CCN(C(=O)/C=C/c3ccco3)CC2)c1C 16.7%

Activity change (PNC), negative = inhibition, active:
COc1ccc(C2=NOC(C(=O)NCc3ccco3)C2)cc1OC (stereo not drawn) -87%
COc1cccc(NC(=O)Cn2cnc3sc(C)c(S(=O)(=O)N4CCN(C)CC4)c3c2=O)c1 -100%
O=C(CCCN1C(=O)C2C3C=CC(C3)C2C1=O)N1CCN(c2ccccc2)CC1 (stereo not drawn) -106%
CC(NC(=O)COC(=O)C1CCN(S(=O)(=O)c2ccccc2C(F)(F)F)CC1)c1ccccc1 (stereo not drawn) -108%
CC1=C(C(=O)Nc2ccccc2)C(c2cccs2)C(C#N)=C(SCC#N)N1 (stereo not drawn) -107%
COC(=O)c1ccc2c(c1)S(=O)(=O)NC(=NCCCN1CCOCC1)S2 -119%
O=C(NCc1cccnc1)c1cn(-c2ccccc2)nc1-c1cccs1 -139%
Cc1ccc(NC(=O)CN2CCC3(O)CCCCC3C2c2ccc3c(c2)OCO3)c(C)c1 (stereo not drawn) -90%
Cc1ccc(/C=N/NC(=O)COc2ccccc2-c2ccccc2)cc1 -125%
Cn1nnnc1SCC(=O)N1CCN(C(c2ccccc2)c2ccccc2)CC1 -100%
O=C(CC(NS(=O)(=O)c1ccc(Cl)cc1)c1ccco1)NC1CCCC1 (stereo not drawn) -84.2%
